# Laboratory results from publication PMC7862700, “An all-to-all approach to the identification of sequence-specific readers for epigenetic DNA modifications on cytosine”.
# Columns and labels:
# Assay in all cases: DAPPL (digital affinity profiling via proximity ligation, sequencing); 10 mM Tris-HCl pH 7.5, 50 mM NaCl, 1 mM DTT, 4% glycerol, room temperature, 30 min; GST-TFs on glutathione beads, 16-mer random dsDNA library, 0.1% formaldehyde crosslink after washing; high values mean tight binding
# [1] = target: T1, FEV (Homo sapiens, UniProt Q99581 1-238); conditions: protein: recombinant; tags: N-terminal GST; dsDNA, one strand shown
# T1 sequence: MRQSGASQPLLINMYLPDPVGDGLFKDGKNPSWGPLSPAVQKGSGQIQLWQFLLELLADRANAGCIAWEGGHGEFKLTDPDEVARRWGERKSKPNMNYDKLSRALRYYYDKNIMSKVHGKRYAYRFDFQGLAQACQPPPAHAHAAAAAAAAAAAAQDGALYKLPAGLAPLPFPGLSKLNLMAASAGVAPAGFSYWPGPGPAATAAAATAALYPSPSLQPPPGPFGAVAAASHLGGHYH
# Procedure, shortened: (§1)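 Pools were built from human transcription factors expressed in yeast as GST fusions, captured on glutathione beads and DNA-barcoded, along with a tag-only sample. Incubation with 200 nmole of a 16-mer random double-stranded DNA library lasted 30 min at room temperature in Tris/NaCl/DTT/glycerol buffer, and was followed by washing, 0.1% formaldehyde crosslinking, proximity ligation, PCR amplification and Illumina NextSeq500 sequencing. Binding signal is the quotient of each hexamer's read frequency for a factor and its frequency for the tag-only sample.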
# [2] = target: ETV5 (Homo sapiens, UniProt P41161 1-510); conditions: protein: recombinant; tags: N-terminal GST; dsDNA, one strand shown
# Chain of ETV5 (P41161 whole entry): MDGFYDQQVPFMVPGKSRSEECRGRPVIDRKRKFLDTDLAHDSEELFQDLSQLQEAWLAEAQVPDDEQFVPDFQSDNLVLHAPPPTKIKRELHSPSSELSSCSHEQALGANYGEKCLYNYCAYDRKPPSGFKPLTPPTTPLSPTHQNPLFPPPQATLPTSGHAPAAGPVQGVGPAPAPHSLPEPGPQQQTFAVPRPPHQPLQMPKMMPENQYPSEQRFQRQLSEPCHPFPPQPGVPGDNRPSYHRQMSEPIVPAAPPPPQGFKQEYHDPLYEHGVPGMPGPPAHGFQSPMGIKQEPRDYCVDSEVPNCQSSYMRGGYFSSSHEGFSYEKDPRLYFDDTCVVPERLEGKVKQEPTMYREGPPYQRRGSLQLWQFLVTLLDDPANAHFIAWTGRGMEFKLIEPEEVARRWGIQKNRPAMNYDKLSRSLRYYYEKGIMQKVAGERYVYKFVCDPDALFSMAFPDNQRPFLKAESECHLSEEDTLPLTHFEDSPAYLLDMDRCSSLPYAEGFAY
# Procedure, shortened: as §1
# [3] = target: HSF1 (Homo sapiens, UniProt Q00613 1-529); conditions: protein: recombinant; tags: N-terminal GST; chain copies: 3; dsDNA, one strand shown
# Chain of HSF1 (Q00613 whole entry): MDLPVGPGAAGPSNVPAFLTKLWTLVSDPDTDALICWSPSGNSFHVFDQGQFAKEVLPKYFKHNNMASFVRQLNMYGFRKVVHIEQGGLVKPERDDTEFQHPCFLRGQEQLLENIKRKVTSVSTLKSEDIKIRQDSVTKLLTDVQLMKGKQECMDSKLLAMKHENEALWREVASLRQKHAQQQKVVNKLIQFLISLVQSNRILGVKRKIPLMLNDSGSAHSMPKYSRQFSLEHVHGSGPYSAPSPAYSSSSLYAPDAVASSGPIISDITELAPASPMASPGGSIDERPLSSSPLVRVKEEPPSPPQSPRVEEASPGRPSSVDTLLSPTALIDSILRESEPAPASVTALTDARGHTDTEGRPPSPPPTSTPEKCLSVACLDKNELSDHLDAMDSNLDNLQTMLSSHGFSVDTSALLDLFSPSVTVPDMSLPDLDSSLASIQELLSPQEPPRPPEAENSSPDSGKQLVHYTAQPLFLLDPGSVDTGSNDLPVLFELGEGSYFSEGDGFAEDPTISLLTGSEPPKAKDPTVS
# Procedure, shortened: as §1
# [4] = target: T2, SPIC (Homo sapiens, UniProt Q8N5J4 1-248); conditions: protein: recombinant; tags: N-terminal GST; dsDNA, one strand shown
# T2 sequence: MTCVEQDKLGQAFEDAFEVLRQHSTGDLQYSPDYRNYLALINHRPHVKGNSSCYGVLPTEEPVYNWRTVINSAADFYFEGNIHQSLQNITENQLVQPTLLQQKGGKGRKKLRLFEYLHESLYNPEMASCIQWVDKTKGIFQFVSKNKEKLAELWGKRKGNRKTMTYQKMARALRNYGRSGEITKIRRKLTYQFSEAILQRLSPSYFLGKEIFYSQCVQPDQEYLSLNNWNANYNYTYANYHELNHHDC
# Procedure, shortened: as §1
# [5] = target: ELF4 (Homo sapiens, UniProt Q99607 1-663); conditions: protein: recombinant; tags: N-terminal GST; dsDNA, one strand shown
# Chain of ELF4 (Q99607 whole entry): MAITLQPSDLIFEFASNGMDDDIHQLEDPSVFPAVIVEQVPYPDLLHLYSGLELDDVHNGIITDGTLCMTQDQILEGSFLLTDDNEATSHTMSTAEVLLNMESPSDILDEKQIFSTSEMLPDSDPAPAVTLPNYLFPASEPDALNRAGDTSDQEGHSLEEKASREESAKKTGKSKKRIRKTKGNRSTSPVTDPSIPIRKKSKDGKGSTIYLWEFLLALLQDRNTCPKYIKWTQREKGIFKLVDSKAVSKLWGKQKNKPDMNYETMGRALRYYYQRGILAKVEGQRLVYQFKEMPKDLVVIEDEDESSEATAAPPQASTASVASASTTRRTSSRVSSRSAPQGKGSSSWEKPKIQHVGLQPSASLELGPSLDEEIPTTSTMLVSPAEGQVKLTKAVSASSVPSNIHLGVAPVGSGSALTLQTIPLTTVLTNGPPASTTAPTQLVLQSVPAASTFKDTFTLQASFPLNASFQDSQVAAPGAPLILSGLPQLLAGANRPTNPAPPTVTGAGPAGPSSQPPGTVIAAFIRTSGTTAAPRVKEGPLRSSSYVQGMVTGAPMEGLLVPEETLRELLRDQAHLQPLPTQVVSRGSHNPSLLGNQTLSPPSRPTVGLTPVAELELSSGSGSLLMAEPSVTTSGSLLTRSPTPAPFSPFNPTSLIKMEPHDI
# Procedure, shortened: as §1
# [6] = target: T3, ELK4 (Homo sapiens, UniProt P28324-2 1-405); conditions: protein: recombinant; tags: N-terminal GST; dsDNA, one strand shown
# T3 sequence: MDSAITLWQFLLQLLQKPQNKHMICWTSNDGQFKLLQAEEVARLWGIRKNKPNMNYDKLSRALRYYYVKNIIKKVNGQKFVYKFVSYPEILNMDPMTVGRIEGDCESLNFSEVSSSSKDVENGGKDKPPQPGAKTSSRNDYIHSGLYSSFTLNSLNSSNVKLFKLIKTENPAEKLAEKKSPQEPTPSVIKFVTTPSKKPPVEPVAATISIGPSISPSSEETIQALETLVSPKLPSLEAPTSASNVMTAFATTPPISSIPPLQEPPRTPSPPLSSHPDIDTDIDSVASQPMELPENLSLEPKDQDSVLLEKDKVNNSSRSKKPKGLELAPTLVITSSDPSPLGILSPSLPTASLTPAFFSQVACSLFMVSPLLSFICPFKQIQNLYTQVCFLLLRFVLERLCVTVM
# Procedure, shortened: as §1
# [7] = target: T4, ETV2 (Homo sapiens, UniProt O00321 1-342); conditions: protein: recombinant; tags: N-terminal GST; dsDNA, one strand shown
# T4 sequence: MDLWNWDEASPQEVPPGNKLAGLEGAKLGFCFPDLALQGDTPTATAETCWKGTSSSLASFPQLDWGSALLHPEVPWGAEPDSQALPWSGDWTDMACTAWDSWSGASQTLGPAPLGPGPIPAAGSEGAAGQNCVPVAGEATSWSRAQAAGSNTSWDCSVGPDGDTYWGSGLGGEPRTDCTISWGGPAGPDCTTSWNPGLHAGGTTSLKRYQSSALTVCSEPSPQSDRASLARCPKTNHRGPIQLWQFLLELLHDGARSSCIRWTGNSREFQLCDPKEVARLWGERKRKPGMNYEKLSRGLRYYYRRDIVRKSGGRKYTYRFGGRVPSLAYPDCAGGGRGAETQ
# Procedure, shortened: as §1
# [8] = target: T5, ELF3 (Homo sapiens, UniProt P78545 1-371); conditions: protein: recombinant; tags: N-terminal GST; dsDNA, one strand shown
# T5 sequence: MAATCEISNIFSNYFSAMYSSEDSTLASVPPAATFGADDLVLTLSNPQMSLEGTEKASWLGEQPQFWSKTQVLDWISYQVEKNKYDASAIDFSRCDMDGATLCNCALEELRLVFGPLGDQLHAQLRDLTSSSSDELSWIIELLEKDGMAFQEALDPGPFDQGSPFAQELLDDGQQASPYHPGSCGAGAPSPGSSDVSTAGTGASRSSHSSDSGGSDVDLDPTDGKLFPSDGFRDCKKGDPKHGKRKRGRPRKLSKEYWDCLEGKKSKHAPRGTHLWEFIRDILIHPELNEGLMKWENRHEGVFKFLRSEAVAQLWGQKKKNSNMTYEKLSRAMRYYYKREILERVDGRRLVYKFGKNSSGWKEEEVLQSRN
# Procedure, shortened: as §1
# [9] = target: CRX (Homo sapiens, UniProt O43186 1-299); conditions: protein: recombinant; tags: N-terminal GST; dsDNA, one strand shown
# Chain of CRX (O43186 whole entry): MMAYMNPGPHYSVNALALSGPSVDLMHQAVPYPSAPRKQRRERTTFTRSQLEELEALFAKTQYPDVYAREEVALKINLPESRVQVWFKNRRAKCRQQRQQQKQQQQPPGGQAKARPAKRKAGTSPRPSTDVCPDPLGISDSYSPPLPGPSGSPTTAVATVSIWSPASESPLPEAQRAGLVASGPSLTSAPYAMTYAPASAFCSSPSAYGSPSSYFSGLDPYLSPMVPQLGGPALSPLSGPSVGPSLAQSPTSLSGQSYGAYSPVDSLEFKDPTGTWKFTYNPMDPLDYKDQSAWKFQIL
# Procedure, shortened: as §1
# [10] = target: ETV1 (Homo sapiens, UniProt P50549 1-477); conditions: protein: recombinant; tags: N-terminal GST; dsDNA, one strand shown
# Chain of ETV1 (P50549 whole entry): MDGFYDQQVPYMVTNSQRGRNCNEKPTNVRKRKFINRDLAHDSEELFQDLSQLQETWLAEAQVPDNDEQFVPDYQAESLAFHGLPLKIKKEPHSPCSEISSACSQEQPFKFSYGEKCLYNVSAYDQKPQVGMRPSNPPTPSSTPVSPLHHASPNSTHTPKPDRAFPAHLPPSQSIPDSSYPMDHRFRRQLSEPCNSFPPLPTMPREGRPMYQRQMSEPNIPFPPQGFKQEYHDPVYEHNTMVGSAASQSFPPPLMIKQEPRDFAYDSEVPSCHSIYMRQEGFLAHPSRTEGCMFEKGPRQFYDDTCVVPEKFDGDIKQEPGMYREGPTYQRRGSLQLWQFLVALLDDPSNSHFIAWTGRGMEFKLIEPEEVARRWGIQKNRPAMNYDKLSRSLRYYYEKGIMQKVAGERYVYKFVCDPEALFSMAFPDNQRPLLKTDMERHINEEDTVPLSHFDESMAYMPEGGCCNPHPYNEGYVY
# Procedure, shortened: as §1
sequence,measurement,setting,value
GCTTTG,binding signal,[1],"1.08 fold enrichment (6-mer frequency, TF over GST control)"
same,binding signal,[2],"1.11 fold enrichment (6-mer frequency, TF over GST control)"
same,binding signal,[3],"1.23 fold enrichment (6-mer frequency, TF over GST control)"
same,binding signal,[4],"1.22 fold enrichment (6-mer frequency, TF over GST control)"
same,binding signal,[5],"1.17 fold enrichment (6-mer frequency, TF over GST control)"
same,binding signal,[6],"1.22 fold enrichment (6-mer frequency, TF over GST control)"
same,binding signal,[7],"1.22 fold enrichment (6-mer frequency, TF over GST control)"
same,binding signal,[8],"1.16 fold enrichment (6-mer frequency, TF over GST control)"
same,binding signal,[9],"1.49 fold enrichment (6-mer frequency, TF over GST control)"
same,binding signal,[10],"1.16 fold enrichment (6-mer frequency, TF over GST control)"
